PubChem BioAssay (NCATS)
“And” between values parts separate entries of the source, which are not always exact repeats. Equal values may be shown once. Results filed as inconclusive are left out. The source made the active and inactive calls. Unless noted, calls come from the whole dose curve.

Experiments:
[1] = molecular target: Bile acid receptor (Homo sapiens) (UniProt Q96RI1); assay: qHTS assay for small molecule antagonists of farnesoid X receptor signaling (AID 588526); note: % is set by controls: 0 for no effect and ±100 for the full control effect
Method in brief: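 Concentration-response titrations were fitted to the Hill equation for half-maximal inhibition and maximal response, with data normalised to 50 uM chenodeoxycholic acid and DMSO control wells. Cells: FXR-UAS-bla HEK293T, dialyzed FBS.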

[2] = qHTS assay for small molecule antagonists of peroxisome proliferator-activated receptor delta signaling (AID 588535; active = well fitted inhibition curve with a large enough effect in the signal ratio, with a control signal flat, not every such curve was filed as active; the % refers to the signal ratio;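 for max response: cells co-treated with a PPAR-delta agonist as stimulator during compound exposure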); details: HEK293T PPARd-UAS-bla, beta-lactamase FRET ratio, 18 h; 460 nm channel
Method in brief: (§1)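 GeneBLAzer PPAR-delta-UAS-bla HEK293T cells in medium with 2% charcoal/dextran FBS were preincubated 5 hrs at 37 C, then given compounds, incubated 18 hrs at 37 C, and read by CCF4 beta-lactamase fluorescence; IC50 from Hill fits.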

[3] = molecular target: Peroxisome proliferator-activated receptor gamma (Homo sapiens) (UniProt P37231); assay: qHTS assay for small molecule agonists of peroxisome proliferator-activated receptor gamma signaling (AID 588536; active = well fitted curve in the direction sought with a large enough effect in the signal ratio, with a control signal flat, not every such curve was filed as active; the % refers to the signal ratio;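 note: 0% = DMSO basal wells and 100% = rosiglitazone at 2 µM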)
Method in brief: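 Test agents, titrated, stimulated HEK293 UAS-bla cells overnight (16 h, 37 C). Substrate CCF4 was then added for two hours at room temperature before fluorescence reading.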

[4] = qHTS assay for small molecule agonists of retinoid X receptor alpha signaling (AID 588544); details: HEK293T RXRa-UAS-bla, beta-lactamase reporter, 18 h; 530 nm emission;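 for activation: 0% = DMSO basal wells and 100% = reference agonist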
[5] = molecular target: Retinoic acid receptor RXR-alpha (Homo sapiens) (UniProt P19793); assay: as above
[6] = molecular target: Thyroid hormone receptor beta (Homo sapiens) (UniProt P10828); assay: qHTS assay for small molecule agonists of thyroid hormone receptor beta signaling (AID 588545);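 note: 0% = DMSO only and 100% = 10 nM T3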
Method in brief: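 Compounds were tested as agonists in TR-UAS-bla-GripTite HEK 293 cells. After 18 hrs at 37 C, CCF4 substrate was added and fluorescence read after 2 hrs at room temperature.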

[7] = qHTS assay for small molecule antagonists of retinoid X receptor alpha signaling (AID 588546; active = well fitted inhibition curve with a large enough effect in the signal ratio, with a control signal flat, not every such curve was filed as active; the % refers to the signal ratio;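 note: cells stimulated with 9-cis-retinoic acid as agonist; % is set by controls: 0 for no effect and ±100 for the full control effect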); details: HEK293T RXRa-UAS-bla, beta-lactamase ratio, antagonist mode; measured here: W530 green channel, cytotoxicity proxy
Method in brief: (§2)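 Beta-lactamase reporter inhibition, read as CCF4 fluorescence ratio (ex 405, em 460/530 nm) after 2 h at RT. HEK293T UAS-bla cells, 2500/well, were stimulated with 9-cis-RA at 500 or 100 nM final alongside test compound for 18 h at 37 C.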

[8] = molecular target: Retinoic acid receptor RXR-alpha (Homo sapiens) (UniProt P19793); assay: as above; details: HEK293T RXRa-UAS-bla, beta-lactamase ratio, antagonist mode
Method in brief: as §2

[9] = molecular target: Thyroid hormone receptor beta (Homo sapiens) (UniProt P10828); assay: qHTS assay for small molecule antagonists of thyroid hormone receptor beta signaling (AID 588547; active = well fitted inhibition curve with a large enough effect in the signal ratio, with a control signal flat, not every such curve was filed as active; the % refers to the signal ratio;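 note: cells stimulated with 0.4 nM T3 agonist during compound exposure; series mostly up to about 77 µM; % is set by controls: 0 for no effect and ±100 for the full control effect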); details: TR-UAS-bla HEK293, beta-lactamase ratio, antagonist mode, 18 h
Method in brief: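 TR-UAS-bla GripTite HEK293 cells in 2% charcoal/dextran FBS medium were preincubated 4 h at 37 C, given compound (0.59 nM to 92 uM) plus 0.4 nM T3 (final) for 18 h, then CCF4 for 2 h at RT; Hill fit gave IC50.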

[10] = molecular target: Voltage-gated inwardly rectifying potassium channel KCNH2 (Homo sapiens) (UniProt Q12809); assay: qHTS Assay for Small Molecule Inhibitors of the Human hERG Channel Activity (AID 588834; active = well fitted inhibition curve with a large enough effect;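 note: top concentration of the series differs between compounds; % is set by controls: 0 for no effect and ±100 for the full control effect; lower thallium flux fluorescence means stronger hERG block; nearly all actives have a fitted effect of over 50% in size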)
Method in brief: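 U2OS cells BacMam-transduced with hERG, 2000 cells/well, compound ~10 min at 37 °C before stimulation buffer. FluxOR thallium flux fluorescence read kinetically on FDSS; decrease indicates block; AC50 from Hill fits.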

[11] = qHTS assay for small molecule agonists of the antioxidant response element (ARE) signaling pathway (AID 651741; active = well fitted activation curve with a large enough effect in the signal ratio; the % refers to the signal ratio; note: potency is the fitted concentration of half-maximal effect; for activation: % of control where 0% means no effect)
Method in brief: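 ARE-bla HepG2 cells (beta-lactamase reporter under ARE control) were plated at 2,000 cells/well, preincubated 5 h at 37 C/5% CO2, then treated with DMSO-dissolved compounds for 16 h at 37 C; LiveBLAzer B/G FRET substrate added, fluorescence read after 2 h at room temperature.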

[12] = qHTS assay for small molecule activators of the p53 signaling pathway (AID 651743; active = well fitted activation curve with a large enough effect in the signal ratio, not every such curve was filed as active; the % refers to the signal ratio; note: series mostly up to about 92 µM; % of control where 0% means no effect); details: HCT-116 p53RE-bla, beta-lactamase FRET ratio, 16 h; stronger effect = higher value
Method in brief: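 p53RE-bla HCT-116 cells with a stably integrated beta-lactamase reporter under p53 response elements were plated, rested 5 hours at 37 C/5% CO2, then exposed to compounds in DMSO for 16 hours at 37 C. LiveBLAzer B/G FRET substrate was read after 2 hours at room temperature.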

[13] = qHTS assay for small molecule activators of the nuclear factor-kappa B (NF-kB) signaling pathway (AID 651749; active = well fitted activation curve with a large enough effect in the signal ratio; the % refers to the signal ratio; note: series mostly up to about 77 µM; % of control where 0% means no effect); details: NF-kB-bla ME-180 cells, beta-lactamase FRET ratio, 16 h; stronger effect = higher value
Method in brief: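 ME-180 cells stably carrying a beta-lactamase reporter under an NF-kB response element were exposed to compound or DMSO vehicle for 16 hr at 37C, 5% CO2. Pathway activation was read by FRET, since reporter expression disrupts FRET.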

[14] = molecular target: Peroxisome proliferator-activated receptor gamma (Homo sapiens) (UniProt P37231); assay: qHTS assay for small molecule antagonists of peroxisome proliferator-activated receptor gamma signaling (AID 588537; active = well fitted inhibition curve with a large enough effect in the signal ratio, with a control signal flat, not every such curve was filed as active; the % refers to the signal ratio;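 note: reporter cells co-stimulated with 50 nM rosiglitazone agonist during compound treatment; % of control where 0% means no effect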)
Method in brief: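 PPAR-gamma-UAS-bla HEK293 cells (3000/well, 1% charcoal/dextran-stripped FBS) were preincubated 6-6.5 h at 37 C, given titrated compounds, then stimulated with 50 nM rosiglitazone for 16 h. Beta-lactamase activity was read with CCF4 dye; IC50 came from Hill fits.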

[15] = molecular target: Vitamin D3 receptor (Homo sapiens) (UniProt P11473); assay: qHTS assay for small molecule antagonists of vitamin D receptor signaling (AID 588541);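 note: receptor activated by calcitriol during compound treatment; series mostly up to about 77 µM; % is set by controls: 0 for no effect and ±100 for the full control effect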
Method in brief: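 VDR-UAS-bla HEK293T cells (2000/well, 2% charcoal-stripped FBS) were treated with titrated compounds plus 1-alpha,25-dihydroxyvitamin D3 (50 nM or 3 nM final) for 16 h at 37 C. CCF4 beta-lactamase fluorescence was read; Hill fits gave IC50.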

[16] = molecular target: Vitamin D3 receptor (Homo sapiens) (UniProt P11473); assay: qHTS assay for small molecule agonists of vitamin D receptor signaling (AID 588543);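 note: 0% = DMSO basal and 100% = reference agonist control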
Method in brief: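 VDR-UAS-bla HEK293T cells, 2000/well, 2% charcoal-stripped FBS; compound titration 16 h at 37 C; CCF4 beta-lactamase ratio read. Normalized to 50 nM 1-alpha,25-dihydroxyvitamin D3 (100%) and DMSO; Hill fit gives EC50, efficacy.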

[17] = molecular target: Peroxisome proliferator-activated receptor delta (Homo sapiens) (UniProt Q03181); assay: qHTS assay for small molecule antagonists of peroxisome proliferator-activated receptor delta signaling (AID 588535);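 for max response: cells co-treated with a PPAR-delta agonist as stimulator during compound exposure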
Method in brief: as §1

[18] = molecular target: Glucocorticoid receptor (Homo sapiens) (UniProt P04150); assay: qHTS assay for small molecule agonists of glucocorticoid receptor signaling (AID 588532; active = well fitted curve in the direction sought with a large enough effect in the signal ratio, with a control signal flat; the % refers to the signal ratio;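 note: 100% = dexamethasone at 0.1 µM and 0% = DMSO only wells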); details: HeLa MMTV-bla, beta-lactamase ratio, agonist, 18 h; stronger effect = higher value; percent of dexamethasone control, DMSO zero
Method in brief: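 Stimulation of a glucocorticoid response element-driven beta-lactamase gene was measured in HeLa cells. Responses were scaled between DMSO basal and 0.1 uM dexamethasone, then fitted for half-maximal stimulation.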

[19] = molecular target: Glucocorticoid receptor (Homo sapiens) (UniProt P04150); assay: qHTS assay for small molecule antagonists of glucocorticoid receptor signaling (AID 588533; active = well fitted inhibition curve with a large enough effect in the signal ratio, with a control signal flat, not every such curve was filed as active; the % refers to the signal ratio)
Method in brief: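 Antagonist-mode qHTS: compound titrations added to GRE-bla HeLa cells, then dexamethasone 2 nM final; 18 h, 37 C. CCF4 FRET fluorescence normalized to dexamethasone and DMSO; IC50 from Hill fit.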

Peroxisome proliferator-activated receptor gamma (Homo sapiens), sequence (P37231 whole entry, looked up): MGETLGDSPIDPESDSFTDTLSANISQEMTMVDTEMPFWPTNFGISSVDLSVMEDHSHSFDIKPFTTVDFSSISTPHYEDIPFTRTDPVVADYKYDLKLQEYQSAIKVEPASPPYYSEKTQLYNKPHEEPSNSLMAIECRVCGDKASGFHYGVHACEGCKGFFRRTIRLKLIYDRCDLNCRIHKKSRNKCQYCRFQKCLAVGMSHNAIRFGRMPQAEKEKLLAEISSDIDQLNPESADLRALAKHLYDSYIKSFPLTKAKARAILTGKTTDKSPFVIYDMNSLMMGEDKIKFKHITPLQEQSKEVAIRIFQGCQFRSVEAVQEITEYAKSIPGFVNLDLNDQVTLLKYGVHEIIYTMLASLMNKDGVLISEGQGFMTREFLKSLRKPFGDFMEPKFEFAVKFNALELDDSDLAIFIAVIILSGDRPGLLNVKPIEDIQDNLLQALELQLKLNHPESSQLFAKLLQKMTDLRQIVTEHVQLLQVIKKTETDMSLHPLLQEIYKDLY
Glucocorticoid receptor (Homo sapiens), sequence (P04150 whole entry, looked up): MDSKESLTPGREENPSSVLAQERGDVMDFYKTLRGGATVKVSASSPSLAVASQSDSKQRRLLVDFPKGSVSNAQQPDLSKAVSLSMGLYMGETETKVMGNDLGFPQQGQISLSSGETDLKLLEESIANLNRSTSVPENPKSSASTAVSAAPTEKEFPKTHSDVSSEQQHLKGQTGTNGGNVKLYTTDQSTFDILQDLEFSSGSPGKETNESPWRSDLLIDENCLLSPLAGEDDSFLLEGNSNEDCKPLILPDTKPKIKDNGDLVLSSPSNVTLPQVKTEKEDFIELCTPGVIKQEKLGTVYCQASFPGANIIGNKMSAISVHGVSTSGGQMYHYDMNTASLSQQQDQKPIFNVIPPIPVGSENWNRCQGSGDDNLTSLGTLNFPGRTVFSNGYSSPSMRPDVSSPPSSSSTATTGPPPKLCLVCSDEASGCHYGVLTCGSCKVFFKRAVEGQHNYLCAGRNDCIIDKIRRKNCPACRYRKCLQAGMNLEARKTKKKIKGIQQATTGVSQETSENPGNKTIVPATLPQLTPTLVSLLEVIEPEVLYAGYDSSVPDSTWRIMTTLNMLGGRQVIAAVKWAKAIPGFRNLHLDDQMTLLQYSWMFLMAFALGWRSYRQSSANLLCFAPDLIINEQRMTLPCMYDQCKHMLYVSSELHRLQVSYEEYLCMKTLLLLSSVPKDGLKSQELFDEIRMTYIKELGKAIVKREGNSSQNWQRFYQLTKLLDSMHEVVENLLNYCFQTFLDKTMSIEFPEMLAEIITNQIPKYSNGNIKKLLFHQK
Peroxisome proliferator-activated receptor delta (Homo sapiens), sequence (Q03181 whole entry, looked up): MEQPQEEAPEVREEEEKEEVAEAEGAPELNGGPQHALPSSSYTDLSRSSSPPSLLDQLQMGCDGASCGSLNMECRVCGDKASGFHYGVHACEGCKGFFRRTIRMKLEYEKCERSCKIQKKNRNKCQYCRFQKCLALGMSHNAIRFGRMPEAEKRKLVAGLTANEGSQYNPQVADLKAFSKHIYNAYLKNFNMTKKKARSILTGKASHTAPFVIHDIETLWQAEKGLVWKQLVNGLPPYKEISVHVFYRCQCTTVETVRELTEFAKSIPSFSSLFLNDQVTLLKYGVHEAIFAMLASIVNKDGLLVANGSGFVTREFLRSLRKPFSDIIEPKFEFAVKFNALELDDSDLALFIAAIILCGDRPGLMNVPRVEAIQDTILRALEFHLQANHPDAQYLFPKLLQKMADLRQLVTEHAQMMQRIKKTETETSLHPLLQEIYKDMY
Bile acid receptor (Homo sapiens), sequence (Q96RI1 whole entry, looked up): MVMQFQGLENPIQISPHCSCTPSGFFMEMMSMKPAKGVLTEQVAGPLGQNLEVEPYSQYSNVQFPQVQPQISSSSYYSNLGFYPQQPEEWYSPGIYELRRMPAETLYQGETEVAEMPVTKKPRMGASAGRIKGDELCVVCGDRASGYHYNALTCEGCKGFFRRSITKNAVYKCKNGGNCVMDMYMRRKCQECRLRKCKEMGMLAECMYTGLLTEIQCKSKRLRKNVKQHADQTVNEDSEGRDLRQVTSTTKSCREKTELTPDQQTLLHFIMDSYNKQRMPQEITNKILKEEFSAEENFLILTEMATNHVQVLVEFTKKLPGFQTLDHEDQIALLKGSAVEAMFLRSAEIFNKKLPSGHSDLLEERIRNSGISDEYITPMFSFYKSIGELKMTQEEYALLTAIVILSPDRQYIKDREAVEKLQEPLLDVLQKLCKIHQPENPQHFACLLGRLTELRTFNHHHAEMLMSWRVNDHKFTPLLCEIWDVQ
Retinoic acid receptor RXR-alpha (Homo sapiens), sequence (P19793 whole entry, looked up): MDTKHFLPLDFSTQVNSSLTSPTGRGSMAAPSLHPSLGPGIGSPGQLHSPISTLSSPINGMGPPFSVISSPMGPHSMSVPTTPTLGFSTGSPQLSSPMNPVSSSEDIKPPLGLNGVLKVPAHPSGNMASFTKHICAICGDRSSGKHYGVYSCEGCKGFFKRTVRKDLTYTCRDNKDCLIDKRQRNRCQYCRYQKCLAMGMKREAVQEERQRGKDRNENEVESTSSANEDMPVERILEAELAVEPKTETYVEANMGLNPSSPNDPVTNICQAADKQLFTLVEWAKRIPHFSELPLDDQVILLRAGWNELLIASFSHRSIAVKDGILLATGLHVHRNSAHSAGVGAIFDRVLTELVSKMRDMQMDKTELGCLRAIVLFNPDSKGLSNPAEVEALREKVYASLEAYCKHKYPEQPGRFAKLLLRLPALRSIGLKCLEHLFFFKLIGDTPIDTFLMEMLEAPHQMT
Vitamin D3 receptor (Homo sapiens), sequence (P11473 whole entry, looked up): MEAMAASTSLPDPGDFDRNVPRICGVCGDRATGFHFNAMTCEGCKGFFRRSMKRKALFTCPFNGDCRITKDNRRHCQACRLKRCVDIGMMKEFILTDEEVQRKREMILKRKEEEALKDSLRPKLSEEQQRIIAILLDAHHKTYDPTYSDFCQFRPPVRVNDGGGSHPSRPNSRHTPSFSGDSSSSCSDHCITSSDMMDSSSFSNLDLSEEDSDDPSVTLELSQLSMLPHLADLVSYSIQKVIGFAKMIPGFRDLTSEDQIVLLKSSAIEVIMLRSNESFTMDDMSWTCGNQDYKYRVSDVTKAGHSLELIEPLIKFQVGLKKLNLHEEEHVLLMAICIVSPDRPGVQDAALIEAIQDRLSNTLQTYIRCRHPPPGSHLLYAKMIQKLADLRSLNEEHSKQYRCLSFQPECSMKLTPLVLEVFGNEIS
Thyroid hormone receptor beta (Homo sapiens), sequence (P10828 whole entry, looked up): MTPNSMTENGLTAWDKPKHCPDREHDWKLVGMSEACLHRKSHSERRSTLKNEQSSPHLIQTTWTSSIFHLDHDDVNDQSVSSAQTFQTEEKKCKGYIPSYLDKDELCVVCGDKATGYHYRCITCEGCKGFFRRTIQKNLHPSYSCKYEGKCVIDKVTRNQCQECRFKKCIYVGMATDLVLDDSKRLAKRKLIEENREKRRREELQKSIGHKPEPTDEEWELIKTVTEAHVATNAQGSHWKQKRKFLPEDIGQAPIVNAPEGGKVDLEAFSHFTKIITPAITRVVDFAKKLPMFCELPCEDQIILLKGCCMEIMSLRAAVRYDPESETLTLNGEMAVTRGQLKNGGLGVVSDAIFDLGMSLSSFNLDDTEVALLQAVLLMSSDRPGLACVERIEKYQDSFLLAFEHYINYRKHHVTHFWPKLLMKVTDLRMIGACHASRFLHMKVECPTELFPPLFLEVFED
Voltage-gated inwardly rectifying potassium channel KCNH2 (Homo sapiens), sequence (Q12809 whole entry, looked up): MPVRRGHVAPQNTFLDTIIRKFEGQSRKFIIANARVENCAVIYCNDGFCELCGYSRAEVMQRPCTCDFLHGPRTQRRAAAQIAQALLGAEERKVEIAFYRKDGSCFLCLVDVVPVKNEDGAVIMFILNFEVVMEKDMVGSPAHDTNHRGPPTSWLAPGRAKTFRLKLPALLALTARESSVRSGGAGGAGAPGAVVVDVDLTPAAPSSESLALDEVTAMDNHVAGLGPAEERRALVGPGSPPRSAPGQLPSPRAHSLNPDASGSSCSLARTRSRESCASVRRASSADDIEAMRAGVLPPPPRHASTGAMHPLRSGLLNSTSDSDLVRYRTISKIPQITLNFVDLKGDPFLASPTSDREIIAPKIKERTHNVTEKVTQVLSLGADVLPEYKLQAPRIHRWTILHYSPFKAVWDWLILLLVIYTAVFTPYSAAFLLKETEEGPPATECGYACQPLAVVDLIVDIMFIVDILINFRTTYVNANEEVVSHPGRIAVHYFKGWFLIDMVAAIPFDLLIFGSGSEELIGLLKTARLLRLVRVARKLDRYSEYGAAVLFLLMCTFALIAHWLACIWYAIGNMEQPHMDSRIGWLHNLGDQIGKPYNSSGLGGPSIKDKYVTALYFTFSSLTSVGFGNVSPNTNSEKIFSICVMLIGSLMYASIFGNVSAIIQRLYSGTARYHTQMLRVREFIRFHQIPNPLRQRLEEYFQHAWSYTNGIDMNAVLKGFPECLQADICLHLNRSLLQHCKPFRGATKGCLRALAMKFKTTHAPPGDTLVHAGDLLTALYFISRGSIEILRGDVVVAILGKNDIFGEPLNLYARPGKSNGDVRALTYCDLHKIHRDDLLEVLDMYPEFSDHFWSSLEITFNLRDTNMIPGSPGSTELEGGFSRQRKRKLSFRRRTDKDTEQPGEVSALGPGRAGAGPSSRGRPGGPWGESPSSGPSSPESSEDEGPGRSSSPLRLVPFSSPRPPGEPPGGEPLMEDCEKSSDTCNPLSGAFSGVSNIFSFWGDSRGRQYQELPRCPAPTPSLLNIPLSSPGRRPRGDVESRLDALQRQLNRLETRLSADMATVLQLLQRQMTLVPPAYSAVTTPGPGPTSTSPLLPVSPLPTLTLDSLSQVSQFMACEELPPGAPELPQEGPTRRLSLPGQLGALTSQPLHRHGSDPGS

BrC/C=C/CBr
active: Potency [11] 42.2 µM
-0.458%: max response [7]
2.54%: max response [4]
20.5%: max response [2]
inactive: outcome [1] | outcome [3] | outcome [5] | outcome [6] | max response [8] -9.94% | activity change % (negative = inhibition) [9] 15.3% | Potency [10] | activation [12] 0.265% | activation [13] 0.2%

O=C(O)c1c(Cl)cccc1Cl
-13.5%: max response [4]
inactive: outcome [1] | outcome [3] | outcome [14] | outcome [5] | outcome [6] | max response [8] 13.3% | activity change % (negative = inhibition) [9] 3.89% | Potency [10] | Potency [11] | activation [12] -0.426%
2.22%: max response [7]

c1ccc2[nH]cnc2c1
inactive: outcome [1] | outcome [3] | outcome [14] | outcome [15] | outcome [16] | outcome [5] | outcome [6] | activity change % (negative = inhibition) [9] 2.62% | Potency [10] | activation [12] 0.533% | activation [13] 1.42%
-10.3%: max response [4]

CNC(=O)c1ccccc1
-5.28%: max response [4]
inactive: outcome [1] | Potency [17] | outcome [3] | outcome [15] | outcome [16] | outcome [5] | max response [8] 15.4% | activity change % (negative = inhibition) [9] -4.06% | Potency [10] | Potency [11] | activation [12] 1.09% | activation [13] -1.22%
1.71%: max response [2]
-1.2%: max response [7]

O=C(O)c1cccc([N+](=O)[O-])c1
-5.28% and -12.1%: max response [7]
27.4% and 43.1%: max response [2]
inactive: activation [18] 3.85% | outcome [19] | Potency [17] | outcome [3] | outcome [14] | outcome [5] | outcome [6] | max response [8] -4.13% and 8.19% | activity change % (negative = inhibition) [9] 3.98% and -3.17% | Potency [10] | Potency [11] | activation [12] -1.71% and -6.43% | activation [13] -1.01% and -3.15%
-11.3% and -11.9%: max response [4]

ICCc1ccccc1
-3.71%: max response [7]
3.08%: max response [4]
13.6%: max response [2]
inactive: activation [18] -2.34% | outcome [19] | Potency [17] | outcome [3] | outcome [15] | outcome [16] | outcome [5] | outcome [6] | max response [8] 22.3% | activity change % (negative = inhibition) [9] 3.09% | Potency [10] | Potency [11] | activation [12] -3.45% | activation [13] -1.75%

O=[N+]([O-])c1ccc(Cl)cc1Cl
-6.43%: max response [4]
inactive: activation [18] 2.45% | outcome [19] | Potency [17] | outcome [3] | outcome [14] | outcome [5] | outcome [6] | max response [8] 10.3% | activity change % (negative = inhibition) [9] 17.6% | Potency [10] | activation [13] 0.0961%
-4.28%: max response [7]
2.66%: max response [2]

CN(C)c1cccc(O)c1
-0.228%: max response [4]
-1.21%: max response [7]
inactive: activation [18] -1.05% | outcome [19] | Potency [17] | outcome [3] | outcome [15] | outcome [16] | outcome [5] | outcome [6] | max response [8] 8.46% | activity change % (negative = inhibition) [9] 5.73% | Potency [10] | activation [13] -0.862%
-10%: max response [2]

COc1ccc(N=[N+]([O-])c2ccc(OC)cc2)cc1
-4.97%: max response [7]
8.26%: max response [2]
inactive: activation [18] 9.01% | outcome [19] | Potency [17] | outcome [3] | outcome [15] | outcome [16] | outcome [6] | max response [8] -10.1% | activity change % (negative = inhibition) [9] 11.6% | Potency [10] | activation [12] -0.811% | activation [13] 0.0779%
active: Potency [11] 37.6 µM

Cc1cc(C)cc(O)c1
0.806%: max response [4]
32.1%: max response [2]
inactive: activation [18] -1.28% | outcome [19] | Potency [17] | outcome [3] | outcome [15] | outcome [16] | outcome [5] | outcome [6] | max response [8] 24.6% | activity change % (negative = inhibition) [9] 2.53% | Potency [10] | Potency [11] | activation [12] -2.15%
-5.75%: max response [7]

O=C(O[C@@H](C(=O)O)[C@@H](OC(=O)c1ccccc1)C(=O)O)c1ccccc1
-17.8%: max response [4]
4.27%: max response [7]
inactive: activation [18] -3.12% | outcome [19] | Potency [17] | outcome [3] | outcome [5] | max response [8] -0.94% | activation [12] -2.28% | activation [13] 0.306%
-10.6%: max response [2]

C[C@@H]1O[C@@H](O[C@@H]2[C@@H](O)[C@H](OCCc3ccc(O)c(O)c3)O[C@H](CO[C@@H]3O[C@H](CO)[C@@H](O)[C@H](O)[C@H]3O)[C@H]2OC(=O)/C=C/c2ccc(O)c(O)c2)[C@H](O)[C@H](O)[C@H]1O
0.999%: max response [4]
20.8%: max response [2]
inactive: activation [18] 2.75% | outcome [19] | Potency [17] | outcome [3] | outcome [15] | outcome [16] | outcome [5] | outcome [6] | max response [8] -6.94% | activity change % (negative = inhibition) [9] 4.68% | Potency [10] | Potency [11] | activation [12] -0.671% | activation [13] -0.414%
-0.609%: max response [7]

CC(C)(C)c1ccc(OCC2CO2)cc1 (centres undefined)
inactive: activation [18] -4.85% | outcome [19] | Potency [17] | outcome [15] | outcome [16] | outcome [5] | outcome [6] | max response [8] 11.5% | activity change % (negative = inhibition) [9] 5.82%
-2.99%: max response [7]
18.6%: max response [2]
-13.4%: max response [4]

CC(C)=CCC/C(C)=C/C=O
-1.69% and 16.6%: max response [2]
inactive: activation [18] -2.98% and -2.55% | outcome [19] | Potency [17] | outcome [3] | outcome [15] | outcome [16] | outcome [5] | outcome [6] | max response [8] 4.52% and -4.94% | activity change % (negative = inhibition) [9] -16.2% | Potency [10] | Potency [11] | activation [12] -0.8% and -0.838%
6.99% and -4.75%: max response [7]
15.9% and -0.251%: max response [4]

O=C1NC(=O)c2cc([N+](=O)[O-])ccc21
-20.7%: max response [2]
3.03%: max response [4]
4.85%: max response [7]
inactive: activation [18] -4.49% | outcome [19] | Potency [17] | outcome [3] | outcome [5] | max response [8] 7.59% | activity change % (negative = inhibition) [9] 2.64% | Potency [11] | activation [12] -2.78% | activation [13] 0.0192%
